Experimental data reported in PubChem BioAssay (NCATS).
Records with an inconclusive call do not appear. Where a call stands in place of a potency, no number is given. A number with no mark means an inactive call. Active and inactive are the calls of the source. The call rests on the fitted dose curve; in most records, active means well fitted inhibition curve with a large enough effect; inconclusive means small, poorly fitted or top-dose-only effect; inactive means flat fitted curve, though single readings scatter. *1 amine or outer side, *2 acyl side, *3 side chain or, on linkers, in order; H or OH if unused. Where a SMILES comes first, the peptide text is derived from it. [ ]: non-standard residue; d: D form. X4 = CC(C)=CCc1cc(C(O)C(N[*:1])C(=O)[*:2])ccc1O

Assay: P-glycoprotein substrates identified in KB-8-5-11 adenocarcinoma cell line, qHTS therapeutic library screen (AID 1346987); further: nearly all actives have a fitted effect of over 65% in size
Settings: KB-8-5-11 (P-gp overexpressing) viability, CellTiter-Glo, 72 h; series mostly up to 44.5 µM
In short: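 Luminescence from CellTiter-Glo, read 5 min after addition, quantified survival of KB-8-5-11 (P-gp-overexpressing) cells exposed to compounds for 72 h. AC50 was derived from concentration-response curves.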
Potency means the concentration at half of the fitted maximal effect.

| SMILES | Potency | activity change, negative = cytotoxicity |
| --- | --- | --- |
| NC(=O)c1cnc(NCCc2ccc(O)c(Cl)c2)nc1NCc1ccccc1 | 10.3 µM (active) |  |
| O=C(/C=C/c1cccc(S(=O)(=O)Nc2ccccc2)c1)NO | 2.82 µM (active) |  |
| CC(C)C(N)C(=O)OCCOCn1cnc2c(=O)[nH]c(N)nc21 (stereo unspecified) | inactive |  |
| NC1CCC(Nc2cc(-c3cccc(NCc4cccc(F)c4)n3)c(Cl)cn2)CC1 (stereo unspecified) | 1.16 µM (active) |  |
| CC1(C)CCC(C)(C)c2cc(C3(c4ccc(C(=O)O)cc4)OCCO3)ccc21 | inactive |  |
| CC1(C)CC[C@]2(C(=O)O[C@@H]3O[C@H](CO)[C@@H](O)[C@H](O)[C@H]3O)CC[C@]3(C)C(=CCC4[C@@]5(C)CC[C@H](O[C@@H]6O[C@H](C(=O)O)[C@@H](O)[C@H](O)[C@H]6O)[C@@](C)(CO)C5CC[C@]43C)C2C1 (stereo partly specified) |  | -4.65% [at 9.29 µM] |
| c1ccc(-c2csc(N3CCOCC3)n2)cc1 | inactive |  |
| C[C@@H]([C@@H](O)c1ccc(O)cc1)N1CCC(O)(c2ccccc2)CC1 | inactive |  |
| COC(=O)C1=CO[C@@H](O)C2C(CO)=CCC12 (stereo partly specified) | inactive |  |
| CC(C)=CCc1cc(C(O)C2NC(=O)CNC(=O)C(Cc3c[nH]c4ccccc34)NC(=O)C3CCCN3C(=O)CNC(=O)C(C(C)C)NC(=O)CNC2=O)ccc1O (stereo unspecified) (cyclo(G[X4]GVGPW); configuration not given here) |  | -0.495% [at 9.29 µM] |
| CC12CCC(OC3OC(CO)C(O)C(OC4OC(CO)C(O)C(O)C4O)C3O)CC1=CCC1C2CCC2(C)/C(=C3/COC(=O)C3)CCC12O (stereo unspecified) | inactive |  |
